# CYP2C9 act = human CYP2C9 activators, primary screen, biochemical, luminescence; recombinant CYP2C9, luciferin-H conversion; active compounds read high; factor 1 = untreated enzyme, 0 = blocked; activation factor at 5 µM; 96,000 tested, 1.4% active;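 active = activation factor of 2 or more for CYP2C9 at a 5 µM dose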;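 also: 0 = sulfaphenazole-blocked wells and 1 = vehicle-only wells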
# CYP2C9 inh = blockers of cytochrome P450 2C9 activity – biochemical, luminescence, ADME assay, primary screen. CYP2C9 Supersomes, luciferin-H conversion. 96,000 tested, 20% active. P11712. inhibition, % at 5 µM. AID 777, 2007;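 active = blocking of liver enzyme CYP2C9 beyond about 50% at 5 µM, limit read from the data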
# CYP2C19 inhib = blockers of cytochrome P450 2C19 activity – biochemical, luminescence, ADME assay, primary screen; P33261; CYP2C19 Supersomes, luciferin-H EGE luminescence, 30 min; inhibition, % at 5 µM; 96,000 tested, 21% active; AID 778, 2007;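 active = CYP2C19 inhibition above a set limit at 5 µM in the primary screen, cut at about 50% in these data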;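 also: plate controls were negative control wells for no effect and 2.5 mM tranylcypromine positive control for full effect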
# CYP2C19 activ = human CYP2C19 activators, primary screen, biochemical, luminescence; 96,000 tested, under 10 active; Cytochrome P450 2C19 (Homo sapiens), P33261; recombinant CYP2C19, luciferin-H EGE luminescence; active compounds read high; 0 = fully inhibited enzyme, 1 = untreated enzyme; activation factor at 5 µM;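 active = activation factor of at least 2 at 5 µM in the primary screen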;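 also: 0 = wells with 2.5 mM tranylcypromine and 1 = vehicle-only wells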
# * marks the source's active call; other numbers are inactive results. Hits are enriched below; roughly 31% of the tested compounds scored in any of these assays.
SMILES,CYP2C9 act,CYP2C9 inh,CYP2C19 inhib,CYP2C19 activ
COc1cc(C=O)ccc1OCCSc1ccc(C)cc1,0.3,68*,85*,0.2
CCOC(=O)C1CCCN(C2CC(=O)N(c3cccc(C(F)(F)F)c3)C2=O)C1 (configuration not stated),1.2,-15,1,1
CC1=CC(C)(C)N2C(=O)C3(C(C#N)=C(N)OC4=C3C(=O)CC(C)(C)C4)c3cccc1c32 (configuration not stated),0.9,6,5,0.9
O=C(CCN1C(=O)c2ccccc2C1=O)Nn1cnnc1,0.1,90*,-2,1
CC(C)CN(CC(C)C)C(=O)CC(=O)NC(=O)c1ccc(Cl)cc1,0.8,25,34,0.7
CC(C)CC(=O)Nc1ccccc1Oc1ccccc1,1,3,25,0.8
CCOc1ccccc1N(CC(=O)Nc1ccc(C)cc1)S(C)(=O)=O,0.6,40,71*,0.3
CCOC(=O)CSc1nc(-c2ccc3c(c2)OCO3)ccc1C#N,1,0,-5,1.1
O=C(CC(c1ccccc1)c1cc(Br)ccc1O)NCCN1CCOCC1 (configuration not stated),0.4,56*,85*,0.2
COCCCNC(=O)CCNS(=O)(=O)c1ccc(C)cc1,1.1,-7,5,0.9
CC(=O)NC1CC2CCC(C1)N2Cc1ccc(C)cc1 (configuration not stated),1,-1,54*,0.5
COC(=O)c1ccccc1NC(=O)N1CCN(S(=O)(=O)c2ccc(Cl)cc2)CC1,1.1,-10,18,0.8
Cc1cc(NS(=O)(=O)c2ccc(NC(=O)C(c3ccccc3)c3ccccc3)cc2)no1,0.4,64*,12,0.9
Cc1nc(NCCO)c2nnn(Cc3ccccc3F)c2n1,1,0,14,0.9
N#C/C(=C/c1ccc(Sc2nc3ccccc3[nH]2)o1)c1cccc(F)c1,0,95*,92*,0.1
N#CC1=C(N)Oc2cc(O)ccc2C1c1ccccc1 (configuration not stated),0.2,77*,65*,0.3
Nc1nc2c3ccccc3nc(C3CC3)n2n1,0.9,8,34,0.7
COc1cccc(CNC(=O)Cn2cc3c(n2)CCCC3)c1,1.2,-22,70*,0.3
c1ccc(Cn2ncc3c2ncn2c(-c4ccncc4)nnc32)cc1,0.6,38,85*,0.1
O=C(Cn1nc(-c2ccccc2)ccc1=O)NCCN1CCN(c2cccc(Cl)c2)CC1,0.7,30,48,0.5
COc1ccc(S(=O)(=O)Nc2cc(Cl)ccc2OC)cc1,0.6,38,99*,0
CC(C)NC(=O)CC(=O)N/N=C/c1ccc(F)cc1,0.8,22,1,1
CCc1nnc(NC(=O)CSc2ccc(-c3nc4ccccc4[nH]3)cn2)s1,0.5,51*,23,0.8
COc1ccc(NC(=O)c2oc3ccccc3c2NC(=O)c2ccc3c(c2)OCO3)cc1,0.5,55*,36,0.6
CCOc1cc(C#N)c(NC(=O)CSc2nnnn2-c2ccc(OC)cc2)cc1OCC,0.9,5,4,1
SMILES,CYP2C9 act,CYP2C9 inh,CYP2C19 inhib,CYP2C19 activ
COc1ccc(C(=O)O/N=C(/C)c2cccs2)cc1,0.1,91*,48,0.5
CC(Sc1nncn1C)C(=O)Nc1nnc(C(C)C)s1 (configuration not stated),1.1,-6,-8,1.1
Cc1ccc(NC(=O)NC(=O)CN2C(=O)NC3(CCc4ccccc43)C2=O)c(C)c1 (configuration not stated),0.7,32,41,0.6
Cc1cc(C(=O)NCCCOC(C)C)c2ccccc2n1,1,-1,17,0.8
Cc1cc(C)nc(N2CCC(CNC(=O)CCc3ccccc3)CC2)n1,0.8,22,19,0.8
CC(=O)C(C)Oc1ccc2c3c(c(=O)oc2c1C)CCCC3 (configuration not stated),0.5,46,58*,0.4
O=C(CN1CCCCC1)Nc1ccc(NC(=O)c2ccc(Cl)cc2)cc1Cl,0.8,16,18,0.8
O=C(CN(C(=O)C1COc2ccccc2O1)c1ccccc1)NCC1CCCO1 (configuration not stated),0.9,8,51*,0.5
O=C(O)C1C(c2ccccc2)C(C(=O)N2CCOCC2)C1c1ccccc1 (configuration not stated),1,4,-10,1.1
Cc1cc(C(=O)CSc2nnc(-c3ccccc3)n2-c2ccccc2)c(C)n1-c1ncn[nH]1,0.4,58*,62*,0.4
COc1ccc(OC)c(C(C)NC(=O)c2ccco2)c1 (configuration not stated),0.3,66*,82*,0.2
CC(C)CCn1c(S(=O)(=O)O)nc2ccccc21,0.9,8,18,0.8

# Compound activity deposited in PubChem BioAssay by Sanford-Burnham Center for Chemical Genomics.
